# From PubChem BioAssay (EPA / NIEHS)
# Inconclusive results are not listed. The source made the active and inactive calls. Rule for the calls, unless noted: active = hit-call score of the fitted dose curve at least 0.9, where 1 is the maximum; inactive = score below 0.9.
# Columns and labels:
# [1] = ATG_PBREM_CIS: Attagene CIS-FACTORIAL HepG2 Assay for human Phenobarbital-responsive Enhancer Module (PBREM) (AID 2282955); conditions: HepG2 PBREM cis-reporter, Attagene multiplexed transcription; actives raise or lower the signal
# Outline: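 Endogenous transcription factors in human liver HepG2 cells drive a PBREM cis-element reporter, whose transcript level after 24 h treatment is quantified by RT-PCR with capillary electrophoresis; activity fitted in both directions against DMSO.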
# [2] = biological target: Paired box protein Pax-6 (Homo sapiens) (UniProt P26367); assay: ATG_Pax6_CIS: Attagene CIS-FACTORIAL HepG2 Assay for human Paired Box 6 (PAX6) (AID 2282956); conditions: HepG2 CIS-FACTORIAL PAX6 reporter transcription, RNA readout; actives raise or lower the signal
# Chain of Paired box protein Pax-6 (Homo sapiens) (P26367 whole entry, looked up): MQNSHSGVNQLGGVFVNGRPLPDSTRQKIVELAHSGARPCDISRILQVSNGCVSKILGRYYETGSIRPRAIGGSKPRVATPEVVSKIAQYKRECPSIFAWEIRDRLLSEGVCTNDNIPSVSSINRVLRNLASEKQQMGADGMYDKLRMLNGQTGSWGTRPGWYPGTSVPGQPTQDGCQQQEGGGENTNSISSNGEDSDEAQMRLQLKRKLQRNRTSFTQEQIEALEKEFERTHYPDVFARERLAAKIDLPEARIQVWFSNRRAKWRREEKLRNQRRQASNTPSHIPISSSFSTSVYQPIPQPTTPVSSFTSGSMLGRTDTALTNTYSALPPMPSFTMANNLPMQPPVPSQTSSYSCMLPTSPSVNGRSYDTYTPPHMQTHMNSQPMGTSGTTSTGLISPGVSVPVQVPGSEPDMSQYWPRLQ
# Outline: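 Fluorescent RT-PCR products separated by capillary electrophoresis report PAX6-linked promoter mRNA in HepG2 cells 24 h post-dose. Curves fitted bidirectionally, DMSO as negative control.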
# [3] = ATG_PXRE_CIS: Attagene CIS-FACTORIAL HepG2 Assay for human Pregnane X Receptor Element (PXRE) (AID 2282957); conditions: HepG2 Attagene CIS-FACTORIAL PXRE reporter, mRNA; actives raise or lower the signal
# Outline: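 Endogenous transcription factor activity in HepG2 was gauged through induction of reporter mRNA driven by a cis-regulating promoter element, sampled 24 h post-treatment. Activity was fitted in both directions against DMSO negative control.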
# [4] = ATG_PPRE_CIS: Attagene CIS-FACTORIAL HepG2 Assay for human Peroxisome Proliferator-activated Response Element (PPRE) (AID 2282958); conditions: HepG2 PPRE cis-element reporter, Attagene transcription factor profiling; actives raise or lower the signal
# Outline: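 HepG2, transient MRTU transfection (cis promoter elements, endogenous TFs). 24 h dosing. RNA → oligo(dT) RT → PCR → 6-FAM primer extension → HpaI digest → CE. Bidirectional fit vs DMSO.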
# [5] = ATG_RORE_CIS: Attagene CIS-FACTORIAL HepG2 Assay for human RAR-related Orphan Receptor Element (RORE) (AID 2282959); conditions: HepG2 Attagene cis-factorial RORE reporter, mRNA; actives raise or lower the signal
# Outline: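 Transient MRTU transfection of human HepG2 liver cells (FuGene 6); 24 h compound exposure; TriZol RNA, oligo(dT) RT, PCR, FAM labeling, HpaI cut, CE fragment analysis. DMSO = negative control/baseline.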
# [6] = ATG_Sox_CIS: Attagene CIS-FACTORIAL HepG2 Assay for human SRY-box transcription factor (SOX) (AID 2282960); conditions: HepG2 Attagene cis-factorial SOX reporter, mRNA; actives raise or lower the signal
# Outline: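 Endogenous factor activity in human liver HepG2 cells carrying transfected cis-regulated reporter units. RNA taken 24 h post-dose, reverse-transcribed, PCR-amplified and sized by capillary electrophoresis. Gain or loss of signal fitted relative to DMSO.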
# [7] = biological target: Transcription factor Sp1 (Homo sapiens) (UniProt P08047); assay: ATG_Sp1_CIS: Attagene CIS-FACTORIAL HepG2 Assay for human Specificity Protein 1 (Sp1) (AID 2282961); conditions: HepG2 Sp1 cis-reporter transcription, actives raise or lower the signal
# Chain of Transcription factor Sp1 (Homo sapiens) (P08047 whole entry, looked up): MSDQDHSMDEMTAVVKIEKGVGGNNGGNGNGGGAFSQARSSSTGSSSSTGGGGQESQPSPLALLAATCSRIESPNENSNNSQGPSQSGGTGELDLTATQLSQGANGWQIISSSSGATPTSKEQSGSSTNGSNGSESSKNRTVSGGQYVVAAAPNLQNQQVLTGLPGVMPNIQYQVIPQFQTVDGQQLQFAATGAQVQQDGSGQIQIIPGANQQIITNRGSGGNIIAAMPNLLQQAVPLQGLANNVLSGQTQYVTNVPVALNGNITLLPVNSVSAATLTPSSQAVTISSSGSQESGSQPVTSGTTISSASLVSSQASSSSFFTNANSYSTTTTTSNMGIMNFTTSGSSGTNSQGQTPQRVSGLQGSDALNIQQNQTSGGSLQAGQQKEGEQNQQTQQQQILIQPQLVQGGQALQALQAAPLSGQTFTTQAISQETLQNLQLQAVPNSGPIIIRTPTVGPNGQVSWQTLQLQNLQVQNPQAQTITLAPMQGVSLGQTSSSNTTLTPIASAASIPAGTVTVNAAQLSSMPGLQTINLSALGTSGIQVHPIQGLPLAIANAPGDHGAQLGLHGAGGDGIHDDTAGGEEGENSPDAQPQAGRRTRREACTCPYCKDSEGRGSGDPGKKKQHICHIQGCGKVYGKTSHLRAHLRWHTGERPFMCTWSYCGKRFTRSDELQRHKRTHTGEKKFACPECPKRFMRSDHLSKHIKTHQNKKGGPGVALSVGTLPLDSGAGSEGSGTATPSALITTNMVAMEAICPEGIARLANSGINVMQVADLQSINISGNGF
# Outline: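 Transient MRTU-transfected HepG2, 24 h compound exposure. Total RNA → oligo(dT) RT → PCR of reporter → 6-FAM primer extension → HpaI digest → CE. Endpoint fitted both directions vs DMSO.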
# [8] = ATG_SREBP_CIS: Attagene CIS-FACTORIAL HepG2 Assay for human Sterol Regulatory Element Binding (SREBP) (AID 2282962); conditions: HepG2 Attagene cis-factorial SREBP reporter, mRNA; actives raise or lower the signal
# Outline: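 Endogenous factor activity is measured in HepG2 through multiplexed reporter units under cis-element control. Following a 24 h incubation, reporter transcripts are reverse-transcribed, PCR-amplified and sized by capillary electrophoresis; activity is fitted in both directions relative to DMSO.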
# [9] = biological target: Signal transducer and activator of transcription 3 (Homo sapiens) (UniProt P40763); assay: ATG_STAT3_CIS: Attagene CIS-FACTORIAL HepG2 Assay for human Signal Transducer and Activator of Transcription 3 (STAT3) (AID 2282963); conditions: HepG2, Attagene cis-factorial STAT3 reporter transcription; actives raise or lower the signal
# Chain of Signal transducer and activator of transcription 3 (Homo sapiens) (P40763 whole entry, looked up, the tested form may be a part): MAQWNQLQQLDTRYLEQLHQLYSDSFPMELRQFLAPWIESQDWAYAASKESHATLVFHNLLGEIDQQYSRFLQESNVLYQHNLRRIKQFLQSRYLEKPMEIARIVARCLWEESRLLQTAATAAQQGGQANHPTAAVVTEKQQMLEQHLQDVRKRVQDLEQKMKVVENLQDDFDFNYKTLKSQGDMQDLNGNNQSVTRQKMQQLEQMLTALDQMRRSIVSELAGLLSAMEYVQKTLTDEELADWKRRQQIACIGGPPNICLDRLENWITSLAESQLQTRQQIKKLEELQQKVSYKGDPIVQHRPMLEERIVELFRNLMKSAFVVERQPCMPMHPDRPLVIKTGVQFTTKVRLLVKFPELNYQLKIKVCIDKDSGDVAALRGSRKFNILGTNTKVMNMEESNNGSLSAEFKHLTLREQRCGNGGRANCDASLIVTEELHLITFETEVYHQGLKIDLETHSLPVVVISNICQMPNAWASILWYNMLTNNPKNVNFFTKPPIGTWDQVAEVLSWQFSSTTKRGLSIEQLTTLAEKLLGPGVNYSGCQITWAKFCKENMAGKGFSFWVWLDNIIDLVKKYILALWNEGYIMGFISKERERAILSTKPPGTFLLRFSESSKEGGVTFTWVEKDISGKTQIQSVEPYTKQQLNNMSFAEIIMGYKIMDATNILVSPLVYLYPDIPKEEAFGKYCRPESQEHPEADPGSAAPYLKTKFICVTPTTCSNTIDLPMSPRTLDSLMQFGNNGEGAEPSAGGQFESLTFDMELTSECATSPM
# Outline: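 Fluorescence intensity of 6-FAM-labelled reporter fragments, separated by capillary electrophoresis after RT-PCR, gave the signal. Cells were HepG2 transfected with cis-element reporter units and treated 24 h; fitting was bidirectional relative to DMSO.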
# [10] = ATG_TA_CIS: Attagene CIS-FACTORIAL HepG2 Assay for human TA Basal Promoter (AID 2282964); conditions: HepG2 Attagene CIS-factorial TA basal promoter reporter; actives raise or lower the signal
# Outline: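 Fluorescence from labelled RT-PCR reporter fragments, separated by capillary electrophoresis, gives the signal. Cells: HepG2 transiently carrying multiple reporter units, 24 h chemical dosing. Gain or loss relative to DMSO.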
# [11] = ATG_TCF_b_cat_CIS: Attagene CIS-FACTORIAL HepG2 Assay for human T-Cell-Factor with beta-catenin (TCF/b-cat) (AID 2282965); conditions: HepG2 TCF/beta-catenin cis-reporter transcription, actives raise or lower the signal
# Outline: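 Cells of the HepG2 line carry transiently transfected reporter units whose promoters respond to endogenous factors. Twenty-four hours post-dosing, reporter mRNA induction is measured by fluorescent RT-PCR and capillary electrophoresis, with DMSO as baseline.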
# [12] = ATG_TGFb_CIS: Attagene CIS-FACTORIAL HepG2 Assay for human Transforming Growth Factor (TGF) (AID 2282967); conditions: HepG2 Attagene CIS TGFb reporter, mRNA transcription; actives raise or lower the signal
# Outline: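 Bidirectional fitting relative to DMSO gave the endpoint. Underlying data: reporter mRNA from HepG2 cells carrying transiently transfected cis-regulated reporter constructs, harvested 24 h after dosing and analyzed by RT-PCR and capillary electrophoresis.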
# [13] = ATG_VDRE_CIS: Attagene CIS-FACTORIAL HepG2 Assay for human Vitamin D Receptor Element (VDRE) (AID 2282968); conditions: HepG2 VDRE cis-reporter transcription, actives raise or lower the signal
# Outline: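 Compounds were applied for 24 h to HepG2 cells transfected with promoter-regulated reporter units. Total RNA was reverse-transcribed, and reporter amplicons were fluorescently labelled and sized by capillary electrophoresis.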
# [14] = biological target: Estrogen receptor (Homo sapiens) (UniProt P03372); assay: ATG_ERa_TRANS: Attagene TRANS-FACTORIAL HepG2 Assay for human Estrogen Receptor alpha (ERa) (AID 2282970; active = hit-call score of the fitted dose curve at least 0.9, where 1 is the maximum); conditions: HepG2 Attagene TRANS ERa GAL4 reporter, mRNA
# Chain of Estrogen receptor (Homo sapiens) (P03372 whole entry, looked up, the tested form may be a part): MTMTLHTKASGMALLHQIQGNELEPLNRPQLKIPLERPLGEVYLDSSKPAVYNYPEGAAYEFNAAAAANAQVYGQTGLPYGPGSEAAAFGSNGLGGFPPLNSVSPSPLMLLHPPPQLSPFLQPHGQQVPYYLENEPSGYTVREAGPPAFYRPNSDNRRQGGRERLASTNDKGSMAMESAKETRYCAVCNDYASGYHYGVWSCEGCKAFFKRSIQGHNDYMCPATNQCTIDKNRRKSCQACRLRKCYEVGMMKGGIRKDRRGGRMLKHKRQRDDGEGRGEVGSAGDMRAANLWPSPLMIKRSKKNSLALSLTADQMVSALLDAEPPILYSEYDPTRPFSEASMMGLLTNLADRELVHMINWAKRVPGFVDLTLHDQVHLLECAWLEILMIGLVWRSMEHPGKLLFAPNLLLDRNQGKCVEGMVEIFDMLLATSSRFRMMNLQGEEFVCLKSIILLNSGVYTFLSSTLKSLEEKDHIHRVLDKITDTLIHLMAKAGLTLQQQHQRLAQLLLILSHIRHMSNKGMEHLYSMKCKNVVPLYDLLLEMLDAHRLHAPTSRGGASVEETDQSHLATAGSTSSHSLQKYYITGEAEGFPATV
# Outline: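 Transfected HepG2 cells carrying GAL4-UAS-driven reporter units were dosed for 24 hours. Total RNA was reverse-transcribed, reporter sequences PCR-amplified, FAM-labelled, HpaI-digested and resolved by capillary electrophoresis. Increases over DMSO control defined activity.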
# [15] = biological target: Steroid hormone receptor ERR1 (Homo sapiens) (UniProt P11474); assay: ATG_ERRa_TRANS: Attagene TRANS-FACTORIAL HepG2 Assay for human Estrogen-Related Receptor alpha (ERRa) (AID 2282971; active = hit-call score of the fitted dose curve at least 0.9, where 1 is the maximum); conditions: HepG2 Attagene TRANS reporter, ERRa transactivation
# Chain of Steroid hormone receptor ERR1 (Homo sapiens) (P11474 whole entry, looked up, the tested form may be a part): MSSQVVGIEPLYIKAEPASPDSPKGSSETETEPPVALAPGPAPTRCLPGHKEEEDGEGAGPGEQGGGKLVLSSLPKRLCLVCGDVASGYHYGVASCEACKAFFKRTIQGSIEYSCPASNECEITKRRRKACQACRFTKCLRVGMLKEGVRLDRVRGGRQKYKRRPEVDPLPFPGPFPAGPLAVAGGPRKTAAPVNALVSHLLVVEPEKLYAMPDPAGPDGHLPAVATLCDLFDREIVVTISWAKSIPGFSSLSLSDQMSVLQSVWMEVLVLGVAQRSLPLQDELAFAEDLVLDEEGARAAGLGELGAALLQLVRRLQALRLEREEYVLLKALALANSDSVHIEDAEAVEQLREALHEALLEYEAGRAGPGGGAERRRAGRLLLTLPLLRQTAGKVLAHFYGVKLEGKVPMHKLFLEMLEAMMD
# Outline: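 HepG2 cells were transiently transfected with multiple GAL4-UAS reporter units, then dosed with compound for 24 h. Total RNA was reverse-transcribed, reporter cDNA PCR-amplified and fluorescently labelled, and fragments resolved by capillary electrophoresis; induction was compared with DMSO.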
# [16] = biological target: X-box-binding protein 1 (Homo sapiens) (UniProt P17861); assay: ATG_Xbp1_CIS: Attagene CIS-FACTORIAL HepG2 Assay for human X-box Binding Protein 1 (XBP1) (AID 2282972); conditions: HepG2 XBP1 cis-element reporter, Attagene multiplex; actives raise or lower the signal
# Chain of X-box-binding protein 1 (Homo sapiens) (P17861 whole entry, looked up): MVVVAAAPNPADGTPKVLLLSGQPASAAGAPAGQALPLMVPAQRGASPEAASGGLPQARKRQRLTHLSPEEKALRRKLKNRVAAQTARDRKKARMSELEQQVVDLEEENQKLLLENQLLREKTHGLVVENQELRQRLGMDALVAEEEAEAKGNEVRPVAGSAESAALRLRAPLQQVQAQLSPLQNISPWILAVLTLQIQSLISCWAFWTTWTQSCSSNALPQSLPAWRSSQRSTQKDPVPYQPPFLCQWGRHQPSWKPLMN
# Outline: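 Multiplexed cis-reporter readout in transfected HepG2 liver cells. Exposure lasted 24 hours. Activity in either direction was fitted against DMSO as negative control and baseline.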
# [17] = ATG_M_19_TRANS: Attagene TRANS-FACTORIAL HepG2 Assay for M19 Transcription Factor (Internal Marker) (AID 2282974; active = hit-call score of the fitted dose curve at least 0.9, where 1 is the maximum); conditions: HepG2 Attagene TRANS-FACTORIAL M19 internal marker reporter
# Outline: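 Fluorescence of 6-FAM-labelled reporter cDNA fragments, separated by capillary electrophoresis, served as the readout. These derived from HepG2 cells carrying transfected GAL4-UAS reporter units after 24 h dosing, with DMSO as negative control.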
# [18] = ATG_TAL_CIS: Attagene CIS-FACTORIAL HepG2 Assay for human TAL Basal Promoter (AID 2282966); conditions: HepG2 Attagene cis-factorial TAL promoter reporter; actives raise or lower the signal;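 note: background control endpoint measuring basal TAL promoter reporter mRNA not a specific factor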
# Outline: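 Endogenous transcription-factor activity is sensed in HepG2 cells through transfected cis-promoter reporter constructs. After 24 h dosing, reporter transcripts are quantified by RT-PCR and capillary electrophoresis. Gain or loss of signal is fitted relative to DMSO.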
# [19] = biological target: Androgen receptor (Homo sapiens) (UniProt P10275); assay: ATG_AR_TRANS: Attagene TRANS-FACTORIAL HepG2 Assay for human Androgen Receptor (AR) (AID 2282973; active = hit-call score of the fitted dose curve at least 0.9, where 1 is the maximum); conditions: HepG2 Attagene TRANS-FACTORIAL AR reporter transcription
# Chain of Androgen receptor (Homo sapiens) (P10275 whole entry, looked up, the tested form may be a part): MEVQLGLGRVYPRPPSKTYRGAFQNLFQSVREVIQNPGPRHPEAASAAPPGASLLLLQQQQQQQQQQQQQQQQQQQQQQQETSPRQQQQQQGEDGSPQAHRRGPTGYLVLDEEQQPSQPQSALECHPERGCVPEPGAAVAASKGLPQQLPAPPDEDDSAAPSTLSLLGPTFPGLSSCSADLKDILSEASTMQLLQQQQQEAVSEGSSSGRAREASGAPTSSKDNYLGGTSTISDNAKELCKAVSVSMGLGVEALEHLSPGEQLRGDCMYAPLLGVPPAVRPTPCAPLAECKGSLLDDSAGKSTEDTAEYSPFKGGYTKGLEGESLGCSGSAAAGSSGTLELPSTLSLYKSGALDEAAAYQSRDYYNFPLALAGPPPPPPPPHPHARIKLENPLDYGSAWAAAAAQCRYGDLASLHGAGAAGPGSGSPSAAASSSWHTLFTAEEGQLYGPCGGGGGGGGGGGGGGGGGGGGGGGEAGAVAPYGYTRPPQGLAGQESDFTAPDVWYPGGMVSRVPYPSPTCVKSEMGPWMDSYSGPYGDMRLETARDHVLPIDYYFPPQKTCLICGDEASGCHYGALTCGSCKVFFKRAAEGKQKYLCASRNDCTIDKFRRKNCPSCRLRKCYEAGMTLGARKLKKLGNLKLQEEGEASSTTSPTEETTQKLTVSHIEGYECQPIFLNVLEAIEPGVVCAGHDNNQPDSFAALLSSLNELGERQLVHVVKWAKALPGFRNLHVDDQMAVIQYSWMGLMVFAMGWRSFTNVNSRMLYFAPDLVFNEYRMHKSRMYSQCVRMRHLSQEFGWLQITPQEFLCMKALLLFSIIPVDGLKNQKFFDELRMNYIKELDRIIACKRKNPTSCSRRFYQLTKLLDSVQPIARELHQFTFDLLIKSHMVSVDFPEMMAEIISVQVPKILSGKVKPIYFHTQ
# Outline: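 Transfected HepG2, 24 h treatment, chimeric NR-Gal4 driving GAL4-UAS reporters. mRNA induction by RT-PCR/capillary electrophoresis fluorescence; DMSO as negative control and baseline.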
# [20] = biological target: Nuclear receptor subfamily 1 group I member 3 (Homo sapiens) (UniProt Q14994); assay: ATG_CAR_TRANS: Attagene TRANS-FACTORIAL HepG2 Assay for human Constitutive Androstane Receptor (CAR) (AID 2282969; active = hit-call score of the fitted dose curve at least 0.9, where 1 is the maximum;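 note: activators raise reporter mRNA above DMSO so AC50 marks induction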); conditions: HepG2 Attagene TRANS-FACTORIAL CAR reporter
# Chain of Nuclear receptor subfamily 1 group I member 3 (Homo sapiens) (Q14994 whole entry, looked up, the tested form may be a part): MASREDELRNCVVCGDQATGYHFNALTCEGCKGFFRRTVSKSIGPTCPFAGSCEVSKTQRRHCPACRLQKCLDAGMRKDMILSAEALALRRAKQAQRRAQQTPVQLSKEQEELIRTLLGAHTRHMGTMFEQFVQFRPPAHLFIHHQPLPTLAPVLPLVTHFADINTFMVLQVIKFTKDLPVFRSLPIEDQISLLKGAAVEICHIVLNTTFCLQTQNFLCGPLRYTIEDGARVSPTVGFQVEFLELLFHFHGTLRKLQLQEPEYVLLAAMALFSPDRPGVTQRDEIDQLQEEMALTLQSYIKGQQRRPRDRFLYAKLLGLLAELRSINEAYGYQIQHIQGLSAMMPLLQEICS
# Outline: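 Transiently transfected HepG2, multiplex TRANS reporters (CAR-Gal4 chimera driving GAL4-UAS reporter). 24 h dosing. Readout: reporter transcript by RT-PCR + capillary electrophoresis, fluorescence intensity; positive direction vs DMSO.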
structure (smiles),measurement,setting,value
O=[N+]([O-])c1ccc(Cl)c(Cl)c1,outcome,[1],inactive
same,outcome,[2],inactive
same,AC50,[3],49.2 µM (active)
same,outcome,[4],inactive
same,outcome,[5],inactive
same,outcome,[6],inactive
same,outcome,[7],inactive
same,outcome,[8],inactive
same,outcome,[9],inactive
same,outcome,[10],inactive
same,outcome,[11],inactive
same,outcome,[12],inactive
same,outcome,[13],inactive
same,outcome,[14],inactive
same,outcome,[15],inactive
same,outcome,[16],inactive
same,outcome,[17],inactive
CCNc1nc(Cl)nc(NC(C)(C)C)n1,outcome,[1],inactive
same,outcome,[2],inactive
same,AC50,[3],6.16 µM (active)
same,outcome,[4],inactive
same,outcome,[5],inactive
same,outcome,[7],inactive
same,outcome,[8],inactive
same,outcome,[9],inactive
same,outcome,[10],inactive
same,outcome,[11],inactive
same,outcome,[18],inactive
same,outcome,[12],inactive
same,outcome,[13],inactive
same,AC50,[14],1.54 µM (active)
same,outcome,[16],inactive
same,outcome,[19],inactive
CCOP(=S)(OCC)SCSc1ccc(Cl)cc1,AC50,[1],5.81 µM (active)
same,outcome,[2],inactive
same,AC50,[3],3 µM (active)
same,outcome,[4],inactive
same,outcome,[5],inactive
same,outcome,[7],inactive
same,outcome,[8],inactive
same,outcome,[9],inactive
same,outcome,[10],inactive
same,outcome,[11],inactive
same,outcome,[18],inactive
same,outcome,[12],inactive
same,AC50,[13],5.83 µM (active)
same,outcome,[20],inactive
same,AC50,[14],3.48 µM (active)
same,outcome,[16],inactive
same,outcome,[17],inactive
c1ccc2c(c1)Nc1ccccc1S2,outcome,[1],inactive
same,outcome,[2],inactive
same,AC50,[3],17.1 µM (active)
same,outcome,[4],inactive
same,outcome,[5],inactive
same,outcome,[6],inactive
same,outcome,[7],inactive
same,outcome,[8],inactive
same,outcome,[9],inactive
same,outcome,[10],inactive
same,outcome,[11],inactive
same,outcome,[12],inactive
same,outcome,[20],inactive
same,AC50,[14],11.7 µM (active)
same,outcome,[15],inactive
same,outcome,[16],inactive
same,outcome,[17],inactive
CCN(CC)C1CCCCC1,outcome,[1],inactive
same,outcome,[2],inactive
same,outcome,[3],inactive
same,outcome,[4],inactive
same,outcome,[5],inactive
same,outcome,[6],inactive
same,outcome,[7],inactive
same,outcome,[8],inactive
same,outcome,[9],inactive
same,outcome,[10],inactive
same,outcome,[11],inactive
same,outcome,[12],inactive
same,outcome,[13],inactive
same,outcome,[20],inactive
same,outcome,[14],inactive
same,outcome,[15],inactive
same,outcome,[16],inactive
COP(N)(=S)OC,outcome,[1],inactive
same,outcome,[2],inactive
same,AC50,[3],47 µM (active)
same,outcome,[4],inactive
same,outcome,[5],inactive
same,outcome,[7],inactive
same,outcome,[8],inactive
same,outcome,[9],inactive
same,outcome,[10],inactive
same,outcome,[11],inactive
same,outcome,[18],inactive
same,outcome,[12],inactive
same,outcome,[13],inactive
same,outcome,[20],inactive
same,outcome,[14],inactive
same,outcome,[15],inactive
same,outcome,[16],inactive
same,outcome,[19],inactive
same,outcome,[17],inactive
COP(=O)(O)OC,outcome,[1],inactive
same,outcome,[2],inactive
same,AC50,[3],32.8 µM (active)
same,outcome,[4],inactive
same,outcome,[5],inactive
same,outcome,[6],inactive
same,outcome,[7],inactive
same,outcome,[8],inactive
same,outcome,[9],inactive
same,outcome,[10],inactive
same,outcome,[11],inactive
same,outcome,[18],inactive
same,outcome,[12],inactive
same,outcome,[20],inactive
same,outcome,[14],inactive
same,outcome,[16],inactive
same,outcome,[19],inactive
same,outcome,[17],inactive
COC(N)=O,outcome,[1],inactive
same,outcome,[2],inactive
same,outcome,[3],inactive
same,outcome,[4],inactive
same,outcome,[5],inactive
same,outcome,[6],inactive
same,outcome,[7],inactive
same,outcome,[8],inactive
same,outcome,[9],inactive
same,outcome,[10],inactive
same,outcome,[11],inactive
same,outcome,[12],inactive
same,outcome,[13],inactive
same,outcome,[16],inactive
same,outcome,[17],inactive
